The values below come from PubChem BioAssay (NCI).

This is part of a sample that, as a whole, favours compounds with a hit. Of some 83,000 tested, about 20% had one in any assay.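 The endpoint reported here, percent growth, reads 100 for growth as untreated, 0 for no net growth and -100 for all cells dead.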 Values without a mark were called inactive. Calls of active or inactive are those of the source. The calls were made as follows: active = growth percent below 10; inactive = the rest.

Assay in all cases: NCI-60 one-dose screen, 48 h (100 = growth as untreated, 0 = no growth, -100 = all killed)
What all share (details): 10 µM unless noted

Experiment [1] concerns NCI-H23 lung.
For experiment [2], the system named is NCI-H226 lung.
The test system of experiment [3] is NCI-H322M lung.
The test system of experiment [4] is HOP-62 NSCLC.
Experiment [5] relates to NCI-H460 lung.
For experiment [6], the system named is HOP-92 NSCLC.
The subject of experiment [7] is NCI-H522 lung.
Experiment [8] concerns A549/ATCC NSCLC.
In experiment [9] the test system is 786-0 renal.
Experiment [10] concerns COLO 205 colon.

For the compound `O=C1NC(=O)C(Cc2ccccc2)(Cc2ccccc2)N1`, the growth in experiment [1] is 101%; in [2] it was 90.4%; in experiment [3], 106%; in [4], 84.9%; in [5], 104%; in experiment [6], 87.5%. Besides, the growth in experiment [7] was 97.5%; in [8], 102%; in [9] it was 90.9%; in [10], 107%.

In the case of `COc1cc2c(c(OC)c1)C1c3cc(OC)ccc3NC(=O)N1CC2` (stereo not given), the growth in experiment [1] is 92.9%; in experiment [2], 99.3%; in experiment [3], 102%; in [4], 67.6%; in experiment [5] it was 79.2%; in [6] it was 80.6%. For the same compound, the growth is 38.3% in [7], 67.2% in [8], 95.6% in experiment [9] and 80.5% in experiment [10].

For `CCN(CC)c1ccc2cc(C(Nc3ccc(C)cc3)c3nnnn3C(C)(C)C)c(=O)oc2c1` (stereo not given), the growth in experiment [1] was 95.1%; in [2] it was 85%; in experiment [3], 103%; in experiment [4], 103%; in [5], 91.9%; in experiment [6], 81%. Also, the growth is 82.8% in experiment [7], 85.4% in experiment [8], 96% in experiment [9] and 110% in [10].

`O=C(CSc1nc2ccc([N+](=O)[O-])cc2[nH]1)Nc1ccc(F)c(Cl)c1`: the growth in experiment [1] was -7.69% (active); in experiment [2] it was 7.74% (active); in [3], 37.1%; in experiment [4], 35%; in experiment [5], 11.1%; in experiment [6], -36.9% (active). In addition, the growth in [7] was -3.92% (active); in experiment [8], 23.4%; in [9], 21.9%; in experiment [10], 24.7%.

`C=CC1=C(C)C2=NC1=CC1=NC(=CC3=C(C)C4=C(O)C(C(=O)O)C(=C5NC(=C2)C(C)C5CCC(=O)O)C4=N3)C(CC)=C1C` (stereo not given): the growth in [1] is 107%; in [2], 97.5%; in [3], 112%; in [4], 121%; in experiment [5] it was 107%; in [6] it was 108%. In addition, the growth in experiment [7] was 116%; in [8], 94.6%; in experiment [9], 113%; in experiment [10], 114%.

`COc1ccc2nc3cc(Cl)ccc3c(Nc3ccc(O)c(CN4CCCC4)c3)c2c1`: the growth is 47.3% in experiment [1]; 97.5% in experiment [2]; 7.91% (active) in [3]; 26.9% in [4]; -27.4% (active) in [5]; 31.9% in [6]. Besides, the growth is -40.7% (active) in [7], 27.7% in experiment [8], -21.8% (active) in experiment [9] and -19.8% (active) in experiment [10].

Consider `O=C1COCCN1c1ccc(NCc2cn(Cc3ccccc3)c3ccccc23)cc1`, for which the growth in [1] is 93.7%; in experiment [2] it was -40.1% (active); in experiment [3], 86.1%; in experiment [4], 90.7%; in [5], 31.9%; in [6], 69.5%. Moreover, the growth in [7] is 94.1%; in experiment [8] it was 81.4%; in experiment [9], 95.3%; in experiment [10] it was 28.8%.

As for `O=C(O)c1cn(C2CC2)c2cc(N3CCN(Cc4cc(Cl)ccc4O)CC3)c(F)cc2c1=O`, the growth in experiment [1] is 78.8%; in experiment [2] it was 82.8%; in [3] it was 77.9%; in experiment [4], 64.1%; in [5], 52%; in [6], 59.9%. The growth was 67.5% in experiment [7], 30.4% in experiment [8], 85.1% in [9] and 75.7% in experiment [10].

`Cc1ccc2c(c1)/C(=N\N=C/c1cn(C(C)C)c3ccccc13)C(=O)N2`: the growth in [1] was 61.7%; in experiment [2], 56.1%; in experiment [3] it was 61.1%; in experiment [4] it was 49%; in experiment [5], 40.5%; in experiment [6], 71.8%. Moreover, the growth in [7] was 14.4%; in [8], 60.8%; in [9] it was 93%; in experiment [10], -29.8% (active).

In the case of `C=C(C)[C@@H]1CC[C@]2(C(=O)NCCCN)CC[C@]3(C)[C@H](CC[C@@H]4[C@@]5(C)CC[C@H](O)C(C)(C)[C@@H]5CC[C@]43C)[C@@H]12`, the growth in [1] is -8.47% [100 µM] (active); in [2], 36.6% [100 µM]; in experiment [3] it was -68.8% [100 µM] (active); in experiment [4] it was -26.8% [100 µM] (active); in experiment [5] it was -43.2% [100 µM] (active); in experiment [6], -55.5% [100 µM] (active). For the same compound, the growth in experiment [7] was -17% [100 µM] (active); in [8], -4.7% [100 µM] (active); in experiment [9], -22.6% [100 µM] (active); in [10], 7.82% [100 µM] (active).

As for `O=C(Nc1cccc(F)c1)c1cc(=O)[nH]c2cc(Br)ccc12`, the growth is 72.5% in experiment [1]; 54.7% in experiment [2]; 53.8% in experiment [3]; 50.9% in experiment [4]; 21.9% in experiment [5]; 47.4% in [6]. Moreover, the growth in experiment [7] is 23.9%; in experiment [8] it was 40.3%; in experiment [9] it was 69.7%; in [10] it was 20.4%.

Consider `COc1ccc(C2NC(=O)C(C#N)c3c2sc2c(F)cccc32)cc1` (stereo not given), for which the growth in experiment [1] is 76.3%; in experiment [2], 60.3%; in [3] it was 65.3%; in experiment [4] it was 46.4%; in [5], 28.6%; in [6], 54.2%. Also, the growth in [7] was 20.1%; in experiment [8], 42.6%; in experiment [9], 71%; in experiment [10], 91.6%.
